According to PubChem BioAssay AID1159580 (chemical genetic matrix, 2015):
Hit rate of the full screen: of about 5,500 compounds, about 2,000 (36%) were called active. About 18% were inconclusive and are not listed. Cut-off read from the data, not from the text of the source: active = normalized growth mostly below about 0.91 (no sharp cut-off); inconclusive = no clear call, values can overlap the other calls; inactive = mostly above about 0.92. Some of the results follow.

Assay: chemical genetic growth profiling, strain panel (AID 1159580);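 note: tested at 20 µM; growth read once vehicle control cultures reached saturation at 30 °C; 1 = growth at the plate median or of vehicle wells; lower values mean less growth of the strain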
Conditions: growth OD

Measured: normalized growth

COc1cc([C@@H]2c3cc4c(cc3[C@H](OC(C)=O)[C@H]3COC(=O)[C@H]23)OCO4)cc(OC)c1OC
inactive: S. cerevisiae deletion strains, locus YJR066W, strain TOR1, hits give low values 0.932 | S. cerevisiae deletion strains, locus YKL009W, strain mrt4, hits give low values 0.972 | S. cerevisiae deletion strains, locus YKL068W, hits give low values 0.988 | S. cerevisiae deletion strains, locus YKL085W, strain MDH1 (second series), hits give low values 1 | S. cerevisiae deletion strains, locus YKL085W, strain MDH1, hits give low values 1 | S. cerevisiae deletion strains, locus YKL160W, strain elf1, hits give low values 0.999 | S. cerevisiae deletion strains, locus YKL190W, strain CNB1, hits give low values 1 | S. cerevisiae deletion strains, locus YKR001C, strain vps1, hits give low values 0.976 | S. cerevisiae deletion strains, locus YKR026C, strain gcn3, hits give low values 1.01 | S. cerevisiae deletion strains, locus YKR091W, strain srl3, hits give low values 1.01 | S. cerevisiae deletion strains, locus YLL001W, strain dnm1, hits give low values 1 | S. cerevisiae deletion strains, locus YLL026W, hits give low values 1.01 | S. cerevisiae deletion strains, locus YLL041C, strain sdh2, hits give low values 1.01 | S. cerevisiae deletion strains, locus YLR027C, strain aat2, hits give low values 1 | S. cerevisiae deletion strains, locus YLR039C, strain RIC1, hits give low values 0.954 | S. cerevisiae deletion strains, locus YLR058C, strain SHM2, hits give low values 0.998 | S. cerevisiae deletion strains, locus YLR102C, strain apc9, hits give low values 0.974 | S. cerevisiae deletion strains, locus YLR113W, strain HOG1, hits give low values 1.07 | S. cerevisiae deletion strains, locus YLR221C, strain rsa3, hits give low values 1.01 | S. cerevisiae deletion strains, locus YLR258W, strain gsy2, hits give low values 0.997 | S. cerevisiae deletion strains, locus YLR262C, strain YPT6 (second series), hits give low values 0.914 | S. cerevisiae deletion strains, locus YLR262C, strain YPT6, hits give low values 0.933 | S. cerevisiae deletion strains, locus YLR268W, strain sec22, hits give low values 0.984 | S. cerevisiae deletion strains, locus YLR320W, strain mms22, hits give low values 1 | S. cerevisiae deletion strains, locus YLR330W, strain CHS5, hits give low values 0.994 | S. cerevisiae deletion strains, locus YLR342W, strain FKS1 (second series), hits give low values 0.995 | S. cerevisiae deletion strains, locus YLR342W, strain FKS1, hits give low values 1.01 | S. cerevisiae deletion strains, locus YLR357W, strain rsc2, hits give low values 1.06 | S. cerevisiae deletion strains, locus YLR370C, strain arc18, hits give low values 1.01 | S. cerevisiae deletion strains, locus YLR371W, strain rom2, hits give low values 0.992 | S. cerevisiae deletion strains, locus YLR384C, strain iki3, hits give low values 1.02 | S. cerevisiae deletion strains, locus YLR418C, strain cdc73, hits give low values 0.971 | S. cerevisiae deletion strains, locus YML016C, strain PPZ1, hits give low values 0.997 | S. cerevisiae deletion strains, locus YML032C, strain rad52, hits give low values 0.97 | S. cerevisiae deletion strains, locus YML120C, strain ndi1, hits give low values 1 | S. cerevisiae deletion strains, locus YML124C, strain tub3, hits give low values 0.984 | S. cerevisiae deletion strains, locus YMR058W, strain fet3, hits give low values 1.01 | S. cerevisiae deletion strains, locus YMR078C, strain ctf18, hits give low values 0.99 | S. cerevisiae deletion strains, locus YMR125W, strain sto1, hits give low values 1.01 | S. cerevisiae deletion strains, locus YMR129W, hits give low values 1 | S. cerevisiae deletion strains, locus YMR205C, strain PFK2, hits give low values 1.02 | S. cerevisiae deletion strains, locus YMR223W, strain ubp8, hits give low values 0.974 | S. cerevisiae deletion strains, locus YMR231W, strain pep5, hits give low values 0.997 | S. cerevisiae deletion strains, locus YMR307W, strain GAS1, hits give low values 1.02 | S. cerevisiae deletion strains, locus YNL067W, strain RPL9B, hits give low values 1.01 | S. cerevisiae deletion strains, locus YNL071W, strain lat1, hits give low values 1.01 | S. cerevisiae deletion strains, locus YNL128W, strain TEP1, hits give low values 0.992 | S. cerevisiae deletion strains, locus YNL183C, strain NPR1, hits give low values 0.993 | S. cerevisiae deletion strains, locus YNL209W, strain ssb2, hits give low values 0.996 | S. cerevisiae deletion strains, locus YNL233W, strain BNI4, hits give low values 0.997 | S. cerevisiae deletion strains, locus YNL248C, strain rpa49, hits give low values 1.01 | S. cerevisiae deletion strains, locus YNL250W, strain rad50, hits give low values 0.985 | S. cerevisiae deletion strains, locus YNL271C, strain bni1, hits give low values 0.983 | S. cerevisiae deletion strains, locus YNL298W, strain CLA4, hits give low values 0.997 | S. cerevisiae deletion strains, locus YNL307C, strain MCK1, hits give low values 0.98 | S. cerevisiae deletion strains, locus YNL322C, strain KRE1 (second series), hits give low values 1.03 | S. cerevisiae deletion strains, locus YNR049C, strain mso1, hits give low values 1 | S. cerevisiae deletion strains, locus YNR052C, strain pop2, hits give low values 0.973 | S. cerevisiae deletion strains, locus YOL006C, strain TOP1, hits give low values 0.861 | S. cerevisiae deletion strains, locus YOL012C, strain htz1 1.23 | S. cerevisiae deletion strains, locus YOL147C, strain pex11, hits give low values 0.981 | S. cerevisiae deletion strains, locus YOR001W, strain rrp6, hits give low values 1 | S. cerevisiae deletion strains, locus YOR061W, strain CKA2, hits give low values 0.994 | S. cerevisiae deletion strains, locus YOR069W, strain VPS5, hits give low values 0.99 | S. cerevisiae deletion strains, locus YOR070C, strain gyp1, hits give low values 1.01 | S. cerevisiae deletion strains, locus YOR080W, strain dia2, hits give low values 1 | S. cerevisiae deletion strains, locus YOR083W, strain WHI5, hits give low values 1 | S. cerevisiae deletion strains, locus YOR106W, strain vam3, hits give low values 1.02 | S. cerevisiae deletion strains, locus YOR136W, strain idh2, hits give low values 0.98 | S. cerevisiae deletion strains, locus YOR144C, strain elg1, hits give low values 0.99 | S. cerevisiae deletion strains, locus YOR184W, strain ser1, hits give low values 1.01 | S. cerevisiae deletion strains, locus YOR231W, strain MKK1, hits give low values 0.972 | S. cerevisiae deletion strains, locus YOR265W, strain rbl2, hits give low values 1.01 | S. cerevisiae deletion strains, locus YOR270C, strain vph1, hits give low values 0.921 | S. cerevisiae deletion strains, locus YOR290C, strain snf2, hits give low values 1 | S. cerevisiae deletion strains, locus YOR316C, strain cot1, hits give low values 0.992 | S. cerevisiae deletion strains, locus YPL051W, strain arl3, hits give low values 1 | S. cerevisiae deletion strains, locus YPL078C, strain atp4, hits give low values 0.998 | S. cerevisiae deletion strains, locus YPL106C, strain sse1, hits give low values 1.02 | S. cerevisiae deletion strains, locus YPL240C, strain hsp82, hits give low values 1.01 | S. cerevisiae deletion strains, locus YPL256C, strain CLN2, hits give low values 0.986 | S. cerevisiae deletion strains, locus YPR119W, strain clb2, hits give low values 0.986 | S. cerevisiae deletion strains, locus YPR141C, strain kar3, hits give low values 0.98 | S. cerevisiae deletion strains, locus YPR163C, strain tif3, hits give low values 0.991 | S. cerevisiae deletion strains, locus YPR167C, strain met16, hits give low values 0.969 | S. cerevisiae deletion strains, strain wtn01, hits give low values 1 | S. cerevisiae strains, strain wild type, hits give low values 1
